Screens as filed in PubChem.
The entries come from a sample that favours hits as a whole.
Shiga inhibitor – A qHTS for Small Molecule Inhibitors of Shiga Toxin | Vero cells, Shiga toxin protein synthesis inhibition reporter | inhibition, % at 38.7 µM | 290,000 compounds, 9.2% hits | AID 2315, 2010; in the data active = inhibition mostly above about 28%, no sharp cut-off; inactive = mostly below about 43%
Giardia FBPA inh – qHTS Assay for Inhibitors of Fructose-1,6-bisphosphate Aldolase from Giardia Lamblia; Potency, µM (titrated, usually from 59.6 µM), usual class: inhibitors; AID 2451, 2010; purified Giardia FBPA; 290,000 compounds, 0.71% hits; note: nearly all actives have a fitted effect of over 55% in size
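40 nM FBPA preincubated 10 min at RT with compound (up to 57.5 uM final), then substrate plus GAPDH/TPI/NAD/arsenate coupling and diaphorase/resazurin added. Fluorescence read after 20 min at RT, 525/598 nm.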
TbPYK inhibitor – qHTS of Trypanosoma Brucei Inhibitors; pyruvate kinase (Trypanosoma brucei), Q57TT1; TbPYK enzyme, Kinase-Glo Plus ATP luminescence, 45 min; Potency, µM (titrated, usually from 76.8 µM), hits mostly inhibitors; 410,000 compounds, 0.12% hits; AID 624173, 2012; note: nearly all actives have a fitted effect of over 50% in size
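Luminescence from Kinase-Glo Plus, added after a 45-minute room-temperature reaction, served as the end-point read-out. The enzyme and substrate were preincubated with compound before ADP (130 uM final) initiated turnover. Concentration-effect curves came from normalized qHTS data.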
Sm TGR block – qHTS Assay for the Inhibitors of Schistosoma Mansoni Peroxiredoxins; Schistosoma mansoni thioredoxin glutathione reductase (TGR), Q962Y6; Potency, µM (highest dose often 114 µM), usual class: inhibitors; AID 485364, 2010; 360,000 compounds, 3% hits; purified TGR, DTNB reduction, TNB absorbance 405 nm; note: nearly all actives have a fitted effect of over 60% in size
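Kinetic colorimetric format: TGR-catalysed, NADPH-driven DTNB reduction monitored via TNB absorbance. Enzyme dispensed at 20 nM; compound exposure 15 min at room temperature before reaction start.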
Cycloheximide cs – Cycloheximide Counterscreen for Small Molecule Inhibitors of Shiga Toxin | 300,000 compounds, 12% hits | AID 2314, 2010 | max response, % | cell reporter, cycloheximide protein synthesis inhibition counterscreen; in the data active = max response mostly above about 13%, no sharp cut-off; inactive = mostly below about 14%; note: read at 38.3 µM for the half of the compounds with a filed dose
LmPK inhibitor – qHTS Assay for Inhibitors of Leishmania Mexicana Pyruvate Kinase (LmPK); Q27686; purified LmPK, Kinase-Glo ATP luminescence, 1 h; Potency, µM (series often up to 57.5 µM), usual class: inhibitors; 290,000 compounds, 0.37% hits
Target sequence (Q27686 whole entry, looked up): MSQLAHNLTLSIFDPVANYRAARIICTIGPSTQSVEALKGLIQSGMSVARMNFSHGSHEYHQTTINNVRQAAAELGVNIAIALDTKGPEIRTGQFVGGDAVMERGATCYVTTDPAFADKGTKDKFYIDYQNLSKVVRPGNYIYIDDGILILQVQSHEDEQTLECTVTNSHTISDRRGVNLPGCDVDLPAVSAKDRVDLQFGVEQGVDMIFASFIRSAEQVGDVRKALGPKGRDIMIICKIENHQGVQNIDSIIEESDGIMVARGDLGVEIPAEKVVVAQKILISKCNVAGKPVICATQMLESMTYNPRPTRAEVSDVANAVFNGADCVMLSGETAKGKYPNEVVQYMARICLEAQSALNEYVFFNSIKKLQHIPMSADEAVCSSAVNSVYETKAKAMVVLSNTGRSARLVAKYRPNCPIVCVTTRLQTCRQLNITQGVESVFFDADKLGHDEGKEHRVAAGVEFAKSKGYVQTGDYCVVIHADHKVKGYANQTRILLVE
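Pyruvate kinase activity monitored as ATP production (luciferase luminescence). Conditions: 0.1 nM enzyme, 0.5 mM PEP, 0.1 mM ADP, 1 h, RT; normalized against uninhibited and no-enzyme wells.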
A number is an active result; . = inactive; ? = inconclusive; / = no result shown; [ ] = remark or other dose. Unless noted, calls come from the whole dose curve; as a rule, active = well fitted curve in the direction sought with a large enough effect; inconclusive = small, poorly fitted or top-dose-only effect, or another doubt; inactive = no such curve, though single readings can be large; an effect the other way counts as inactive or inconclusive.

SMILES	Shiga inhibitor	Giardia FBPA inh	TbPYK inhibitor	Sm TGR block	Cycloheximide cs	LmPK inhibitor
Cc1cc(C(=O)COC(=O)c2n[nH]c3ccccc23)c(C)n1CC1CCCO1 (configuration not stated)	.	.	.	.	38	.
C/C(=N/NC(=O)c1cccs1)c1ccc(NC(=O)COc2ccc(Cl)cc2)cc1	79	.	.	.	36	.
O=C(Nc1ccccc1[N+](=O)[O-])c1cncc(Br)c1	.	.	.	.	28	.
O=C(NCc1ccccn1)/C(=N/O)c1ccccc1	31	.	?	.	36	.
Cc1cccc[n+]1CCCCCCCCCC[n+]1ccccc1C	.	.	.	.	.	.
COc1cccc(C2CC(=O)Nc3c2ccc(C)c3C)c1OC (configuration not stated)	/	/	.	.	/	/
O=C(NCCCc1nc2ccccc2n1Cc1ccccc1Cl)C1CCCCC1	/	/	.	.	/	/
CC(C)C[C@H]1CNC(=O)C(=O)N1C[C@H]1CCCN1C[C@H](CC(C)C)N1C[C@H](Cc2ccccc2)N(CCc2ccccc2)C(=O)C1=O	/	/	.	/	/	/
Cc1cccc(NC(=O)CCc2ccccc2)c1	.	.	.	.	54	.
CC1(C(=O)NS(=O)(=O)Cc2ccccc2C(F)(F)F)CCN1C(=O)c1cccc(F)c1 (configuration not stated)	/	/	.	/	/	/
Cc1ccc(NC(=O)c2ccccc2)cc1-n1cnnn1	.	.	.	20µM	.	.
COc1ccc(-c2ccnc(-c3ccncc3)n2)cc1	.	.	.	.	.	.
O=C(CBr)N1CCc2ccccc2C(c2ccccc2)C1 (configuration not stated)	.	.	?	3.55µM	.	.
COCCCn1nnnc1SCC(=O)Nc1ccc2c(c1)OCCO2	.	.	.	.	.	.
C/C(=N\NC(=O)c1ccc(Cl)cc1)c1cccs1	57	.	.	.	19	?
CN(Cc1ccccc1)C(=O)c1cc2cc(F)ccc2[nH]1	75	.	.	.	65	.
O=C(Oc1ccc(Br)cc1C(=S)N1CCOCC1)c1ccc([N+](=O)[O-])cc1[N+](=O)[O-]	.	.	.	.	.	.
CC(=O)N[C@@H](CC(=O)O)C(=O)N[C@@H](CCC(=O)O)C(=O)O	/	.	.	/	/	/
O=C(O)c1cccc(N/N=C/c2cc(Br)cc(Br)c2O)c1	126	.	.	.	51	.
O=C(NC1=NCCS1)c1sc2cc(Cl)cc(Cl)c2c1Cl	.	.	.	.	.	.
CN(C)c1ccc(C(=O)/C=C/c2ccccc2)cc1	104.8	.	.	.	43.5	.
O=C(Nc1cccc2cccnc12)c1ccc(Br)o1	.	.	.	?	25.5	.
CC1CCCC(NC(=O)CN2C(=O)NC(c3ccccc3)(c3ccccc3)C2=O)C1C (configuration not stated)	/	/	.	.	/	/
CS(C)(=O)=O	/	.	/	/	/	/
Cc1ccc(CNC(=O)CCNC(=O)c2ccc([N+](=O)[O-])cc2)cc1	/	/	.	/	/	/
SMILES	Shiga inhibitor	Giardia FBPA inh	TbPYK inhibitor	Sm TGR block	Cycloheximide cs	LmPK inhibitor
COc1cc2c(Cc3ccccc3)cncc2cc1O	/	/	.	/	/	/
CC(C(=O)N1CCN(C(=O)c2ccco2)CC1)N1C(=O)NC2(CCCCC2C)C1=O (configuration not stated)	/	/	.	.	/	/
O=C(NC1=NCCS1)c1sc2ccccc2c1Cl	93	.	.	.	47	.
CCOc1ccc(S(=O)(=O)N(CC(=O)Nc2ccc(OC)c(Cl)c2)c2ccccc2)cc1	/	/	.	.	/	/
CCOc1cccc(Nc2nn(-c3ccc(OC(F)(F)F)cc3)nc2C(C)=O)c1	/	/	.	.	/	/
COc1ccccc1C(CNC(=O)C(CCSC)NC(=O)c1ccccc1Cl)N1CCCC1 (configuration not stated)	/	/	.	/	/	/
C[C@H](C(=O)O)c1ccc2cc(O)ccc2c1	.	.	/	/	.	/
CC[C@]1(c2ccccc2)NC(=O)NC1=O	.	.	/	/	.	/
COc1cccc(-c2csc(N3CCN(Cc4ccccc4)CC3)n2)c1	.	.	.	.	18	.
CC(=O)N1CC(C)Sc2ccc(S(=O)(=O)NCCc3ccccc3)cc21 (configuration not stated)	56	/	.	.	32	.
Cc1ccc(F)c(S(=O)(=O)NC(=O)C2(C)CCN2C(=O)CC2CCCCC2)c1 (configuration not stated)	/	/	.	/	/	/
CCn1c(C)cc(=S)c2ccccc21	.	?	.	4µM	.	?
CCn1c(=O)c2sccc2n2c(CCCC(=O)N3CCN(c4cc(C)ccc4C)CC3)nnc12	/	/	.	.	/	/
